Bioassay records (PubChem BioAssay)
hgDAF-12 ag: activates the H. glycines DAF-12 receptor ligand-binding domain | HEK293 GAL4-hgDAF12 UAS-luciferase reporter, agonist luminescence; normalized to butyrate control | activation, % at 6.8 µM | 370,000 tested, 1.8% active;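 active = activation above a cutoff set at the mean of all screened compounds plus 3 SD, cut at about 10% in these data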;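 also: 0% = DMSO wells and 100% = sodium butyrate wells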
ssDAF12 agonist: activates DAF-12 receptor from parasite S. stercoralis; 370,000 tested, 1% active; HEK293 ssDAF-12/GRIP1 lit1-tk-luc reporter, luminescence; % of 3 µM dafachronic acid response; activation, % at 6.8 µM;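 active = activation above the mean over all tested compounds plus 3 SD, cut at about 0.9% in these data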;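 also: 0% = DMSO-only wells and 100% = 3 µM delta7-dafachronic acid wells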
hcDAF-12 act: activates DAF-12 receptor from parasite H. contortus. AID 652067. HEK293 hcDAF-12 lit1-tk-luc reporter, luminescence; 0% DMSO, 100% Δ7-dafachronic acid. 370,000 tested, 1.4% active. activation, % at 6.8 µM;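 active = activation above the mean of all tested compounds plus 3 SD, cut at about 5.5% in these data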;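 also: 100% = response to 3 µM Δ7-dafachronic acid high control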
APP 5'UTR act: activates APP 5'UTR luciferase reporter | activation, % at 2 µM | 190,000 tested, 1% active | SH-SY5Y APP 5'UTR luciferase reporter, luminescence; zero percent = DMSO vehicle wells | AID 1276;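 active = activation above a set limit, based on mean plus 3 SD of controls, cut at about 140% in these data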
NF-kB expr up: raises NF-kB expression in human neuronal cells; AID 1239; NF-kB reporter expression; stronger effect = higher value; 190,000 tested, 1.6% active; fold change at 12.5 µM; in the data active = fold change above about 3.3
LXRb hcDAF ctr: counter-screen for hcDAF-12 agonists: agonists of human LXR-beta | shares compounds with hcDAF-12 act | HEK293 Gal4-LXR tk-luc reporter, luminescence, 24 h; normalized: DMSO 0%, positive control 100% | activation, % at 6.8 µM | 3,400 tested, under 10 active;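 active = mean percent activation of the reporter above a cutoff set as the average over tested compounds plus their standard deviation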
Target sequence (P55055 whole entry, looked up, the tested form may be a part): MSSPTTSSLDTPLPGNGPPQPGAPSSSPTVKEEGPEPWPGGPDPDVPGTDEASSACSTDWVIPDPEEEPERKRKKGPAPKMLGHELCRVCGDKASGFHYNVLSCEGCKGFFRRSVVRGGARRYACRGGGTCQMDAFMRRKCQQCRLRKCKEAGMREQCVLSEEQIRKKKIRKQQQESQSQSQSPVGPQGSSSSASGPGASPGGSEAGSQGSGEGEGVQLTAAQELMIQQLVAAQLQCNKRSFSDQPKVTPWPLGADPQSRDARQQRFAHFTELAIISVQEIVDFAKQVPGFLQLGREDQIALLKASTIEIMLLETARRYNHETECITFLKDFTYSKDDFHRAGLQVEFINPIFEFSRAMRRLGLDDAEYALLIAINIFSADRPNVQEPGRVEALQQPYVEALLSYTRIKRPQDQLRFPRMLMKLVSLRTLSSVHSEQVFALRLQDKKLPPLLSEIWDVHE
hcDAF12 conf: hcDAF-12 agonism, confirmation assay | HEK293 hcDAF-12 lit1-tk-luc reporter, luminescence; % of Δ7-dafachronic acid response | shares compounds with hcDAF-12 act | activation, % at 6.8 µM | 3,400 tested, 61% active;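 active = mean activation across triplicate tests above the threshold derived from the earlier primary screen, cut at about 5.5% in these data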;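 also: 0% = DMSO only wells and 100% = 3 µM Δ7-dafachronic acid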
hgDAF12 conf: hgDAF-12 agonism, confirmation assay. shares compounds with hgDAF-12 ag. HEK293 GAL4-hgDAF12 luciferase reporter, agonist mode; percent of butyrate response. activation, % at 6.8 µM. 3,300 tested, 80% active;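 active = mean activation over triplicate wells above the hit cutoff derived from the earlier primary screen, cut at about 11% in these data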;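 also: 0% = DMSO low control and 100% = 2 mM sodium butyrate high control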
LXRb DAF12 ctr: counter-screen for DAF-12 agonists: agonists of human LXR-beta; HEK293 Gal4-LXR luciferase reporter, 24 h; shares compounds with hgDAF-12 ag; activation, % at 6.8 µM; 3,300 tested, under 10 active;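 active = mean activation of the triplicate above a set limit carried over from the primary screen, none filed active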
The depositor's hits bear a star; . = no result shown. This is a sample that favours compounds with a hit; in the whole collection about 3.4% have one here.

SMILES	hgDAF-12 ag	ssDAF12 agonist	hcDAF-12 act	APP 5'UTR act	NF-kB expr up	LXRb hcDAF ctr	hcDAF12 conf	hgDAF12 conf	LXRb DAF12 ctr
O=C(OCc1cn(Cc2ccc(Cl)cc2)nn1)N1CCCC1	-2	-1	0	.	.	.	.	.	.
CCC[C@H]1[C@@H](NC(=O)c2ccc(C)cc2)CC[C@@]23CCCN2C(=O)CCC[C@@H]13	1	-2	-4	.	.	.	.	.	.
CN(C)Cc1c(C(=O)Nc2ccccc2)[nH]c2ccccc12	9	1	7.1*	.	.	0	1	.	.
COc1ccc(-c2nc3c4ccccc4ccn3c2Cc2cccc(F)c2)cc1OC	16*	1.0*	6.7*	.	.	1	7.4*	14*	0
COc1ccc(-c2cn3cc(C(F)(F)F)cc(Cl)c3n2)cc1	23*	2.6*	12*	150*	9*	1	15*	21*	1
CC1=NC(=O)C(N=Nc2cccc(C(=O)O)c2)N1c1ccccc1 (configuration not stated)	16*	1.5*	10*	87	9.5*	1	13*	16*	1
CC(C)C(=O)Nc1cccc(-c2nc3ccccc3o2)c1	-1	-1	0	.	1.6	.	.	.	.
N#C/C(=C/c1cccs1)c1nc2ccccc2[nH]1	18*	-1	6.8*	69	1.6	1	8.4*	14*	1
C/C(=N/NC(=O)CSc1nnc(SCc2ccc(C)cc2)s1)c1cccc(O)c1	0	-2	-3	.	.	.	.	.	.
N=C1N(c2ccccc2)C(=S)C(=Nc2ccccc2)N1c1ccccc1	17*	0	9.8*	.	.	0	1	7	0
CC(=O)NC(CCS(C)(=O)=O)C(=O)Nc1ccccc1C (configuration not stated)	-1	-1	-2	2	1.6	.	.	.	.
Cc1csc(NC(=O)c2cc3c(s2)CCC3)n1	17*	1	7.4*	105	9.8*	2	9.0*	18*	1
CC(=O)Nc1ccccc1	0	-1	0	.	.	.	.	.	.
Cc1ccc(NC(=O)Cc2n[nH]c(=O)c3ccccc23)cc1S(=O)(=O)N1CCCCCC1	-7	-2	-3	.	.	.	.	.	.
Nc1nn(-c2cccc(F)n2)cc1-c1ccccc1	17*	1.1*	11*	213*	9.9*	2	9.3*	19*	1
Oc1ccccc1-c1cc(-c2ccc3c(c2)OCCO3)n[nH]1	13*	1.0*	8.9*	211*	8.9*	2	12*	24*	1
O=C(NC1CCCc2c1cnn2-c1ccc(F)cc1F)c1cccs1 (configuration not stated)	-5	-2	-3	.	.	.	.	.	.
Cc1ccc(O)c(NC(=O)c2cc(-c3ccc(F)cc3)on2)c1	3	-1	0	34	1.1	.	.	.	.
O=C(Nc1ccc(Cl)cc1Cl)c1ccc2c(c1)OCCO2	14*	1	7.5*	.	.	2	6.3*	17*	1
Cc1ccc(/C=C/c2nnc(-c3cccc(C)c3)o2)cc1	7	-1	2	19	1.4	.	.	.	.
CCn1c(=O)n(CC(=O)N2CCCN(Cc3ccccc3)CC2)c(=O)c2ccccc21	0	-1	2	.	.	.	.	.	.
COC(=O)[C@]12C[C@H](CC(=O)N3CCOCC3)C(=O)N(CCC3=CCCCC3)C1=C[C@H](C(C)C)O[C@@H]2C1CC1	-1	-1	-2	.	.	.	.	.	.
O=C(Nc1cccc(-c2cn3cccnc3n2)c1)c1ccc2c(c1)OCO2	4	-2	-1	16	0.58	.	.	.	.
CCCn1c2ccccc2c2nc3ccccc3nc21	1	-2	-2	-5	1.1	.	.	.	.
COc1ccc(NC(=O)n2ncc3c(C)cccc32)cc1	14*	0	12*	.	.	1	11*	21*	1
SMILES	hgDAF-12 ag	ssDAF12 agonist	hcDAF-12 act	APP 5'UTR act	NF-kB expr up	LXRb hcDAF ctr	hcDAF12 conf	hgDAF12 conf	LXRb DAF12 ctr
Cc1ccn2cc(-c3cc4ccccc4oc3=O)nc2c1	24*	1.7*	11*	116	5.4*	1	6.9*	12*	1
O=C(Nc1nc2ccccc2s1)c1ccc(Cl)s1	15*	0	8.4*	156*	4.8*	2	7.2*	21*	1
Cc1noc(C)c1C(=O)Nc1nc2ccc(F)cc2s1	14*	1	7.0*	.	.	2	5.8*	14*	1
N#C/C(=N\Nc1ccc(F)cc1)C(=N)N1CCCCC1	18*	0.9*	8.1*	138*	8.2*	1	5	18*	1
CC(=O)Nc1cccc(-c2csc(Nc3ccc(C)cn3)n2)c1	17*	1	13*	206*	7.6*	2	8.3*	21*	1
CC1(c2ccccc2)CC(=O)N(c2ccc(NC(=O)c3ccccn3)cc2Cl)C1=O (configuration not stated)	-1	-2	-2	.	.	.	.	.	.
O=C(Nc1ccc2ccccc2c1)c1cc(F)c(F)cc1Cl	10	0	0	.	.	.	.	.	.
Cc1ccc(NC(=O)Nc2ccc3c(c2)nc(C)n3C)cc1	17*	1	8.7*	130	6.5*	1	5	17*	1
Nc1ccccc1C(=O)N/N=C1\C2CN3CCN(C2)CC1(c1ccccc1)C3	14*	0	12*	51	1.8	0	0	2	0
Cc1cccnc1Nc1nc(-c2ccc(F)cc2)cs1	18*	1.9*	10*	.	.	1	8.2*	16*	1
Cc1ccc(C(=O)CSc2cc(C)[nH]c(=O)n2)cc1	15*	0	3	.	.	.	.	16*	1
CCOC(=O)c1c(N)sc(C(=O)Nc2ccccc2)c1C	28*	0	10*	222*	7.1*	2	8.9*	22*	1
CCN(CC)C(=O)CC[C@@H]1CC[C@]2(CCCN(S(C)(=O)=O)C2)O1	-1	-1	1	.	.	.	.	.	.
O=C(O)CCC(=O)Nc1ccccc1C(=O)NCCc1ccccc1	19*	1	5.9*	27	1.8	.	.	7	0
CC(NC(=O)c1cc(COc2ccccc2)on1)c1nccs1 (configuration not stated)	20*	0	7.9*	.	.	1	6.0*	19*	1
COc1cccc(/C=N/Nc2nnc3c(n2)[nH]c2ccccc23)c1OC	1	-1	7.1*	.	.	0	4	.	.
Cc1ccc(-c2csc(Nc3ccccn3)n2)cc1	16*	2.2*	8.2*	.	.	2	9.9*	19*	1
COc1ccc(-n2nc3ccccc3n2)cc1	4	0	2	11	1.5	.	.	.	.
